Assay results reported in PubChem BioAssay.
The source made the active and inactive calls.

Columns and labels:
[1] = test system: PRMT1 (protein arginine N-methyltransferase 1); experiment: PRMT1 binders on small-molecule microarrays, primary screen, biochemical, small-molecule microarray, 635 nm fluorescence (AID 1088); settings: small-molecule microarray binding, higher = more signal;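 further: binding of Prmt1 protein to compounds spotted on small-molecule microarray slides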
[2] = yeast growth modulation, basal conditions, primary screen, YJM789 clinical isolate, OD600, 24 h (AID 1089);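 further: growth of clinical yeast isolate S. cerevisiae YJM 789 seeded 1000 cells per well; test concentration not given here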; settings: S. cerevisiae YJM789 growth, higher = more signal, called active from +8 up or from −8 down
[3] = fission yeast growth modulation, primary screen, strain 972, OD600, 24 h, no modulator (AID 1090);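 further: basal condition with compound alone and no growth modifier present; test concentration not given here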; settings: S. pombe 972 growth, higher = more signal, called active from +8 up or from −8 down
[4] = S. cerevisiae growth modulation with rapamycin, primary screen, strain BY4716, OD600, 96 h (AID 1091); settings: higher = more signal, called active from +8 up or from −8 down; further: test concentration not given here
[5] = target: Torsin-1A-interacting protein 2 (Homo sapiens) (UniProt Q8NFQ8); experiment: LULL1 binders on small-molecule microarray, primary screen, cell lysate, human LULL1 lysate, 635/667 nm fluorescence (AID 1092); settings: hLULL1 lysate binding, 635 nm fluorescence, higher = more signal;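 further: probe is lysate of COS7 cells overexpressing human LULL1; score merges per-feature 667 nm fluorescence with signal-to-noise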
[6] = E. coli growth modulation, two-sided OD650, primary screen, E. coli filamentation project, strain DRC41, 24 h (AID 1093); settings: OD650, 24 h, higher = more signal, called active from +8 up or from −8 down;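 further: MC1000 strain lacking acrAB efflux and sulA so SOS filamentation is blocked; test concentration not given here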
[7] = small-molecule microarray binders of probe aLefty2, primary screen, biochemical, biotinylated probe, 635/667 nm fluorescence (AID 1094); settings: higher = more signal;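 further: score merges spot fluorescence near 667 nm with spot signal-to-noise ratio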
[8] = test system: Noggin (protein binding on small-molecule microarray); experiment: Noggin binders on small-molecule microarray, primary screen, biochemical, 635/667 nm fluorescence (AID 1095); settings: 635 nm fluorescence, higher = more signal;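 further: score merges 667 nm feature fluorescence with signal to noise over triplicate slides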
[9] = target: Neurogenic locus notch homolog protein 3 (Homo sapiens) (UniProt Q9UM47); experiment: NOTCH3 binders on small-molecule microarray, primary screen, biochemical, 635/667 nm fluorescence (AID 1096); settings: NOTCH3 binding, 635 nm fluorescence, higher = more signal
[10] = small-molecule microarray binders of probe aEGFR, primary screen, biochemical, biotinylated probe, 635/667 nm fluorescence (AID 1097); settings: higher = more signal;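 further: probe is a biotinylated anti-EGFR antibody binding compounds printed on slides; score combines fluorescence near 667 nm and signal to noise of each spot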
[11] = test system: Plasmodium falciparum Sir2 (PF13_0152, Sir2A); experiment: pfSir2 binders on small-molecule microarrays, primary screen, biochemical, small-molecule microarray, 635 nm fluorescence (AID 1098); settings: small-molecule microarray binding, fluorescence 635 nm; higher = more signal;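 further: score merges spot fluorescence intensity with its signal-to-noise ratio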
[12] = small-molecule microarray binders of probe aDKK1, primary screen, biochemical, biotinylated probe, 635/667 nm fluorescence (AID 1099); settings: higher = more signal;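 further: score merges 667nm spot fluorescence with signal to noise across triplicate slides; reference of the scale not given here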
[13] = small-molecule microarray binders of probe aCHRDL2, primary screen, biochemical, biotinylated probe, 635/667 nm fluorescence (AID 1100); settings: higher = more signal
[14] = splicing luciferase reporter signal modulators, primary screen, spliceosome inhibition project, cell-based, HEK293, splice +/- reporter (AID 1101); settings: luminescence, 24 h, higher = more signal, called active from +8 up or from −8 down;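 further: HEK293 cells carrying a splicing-competent luciferase reporter gene; test concentration not given here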
[15] = target: Fibroblast growth factor 10 (Homo sapiens) (UniProt O15520); experiment: FGF10 binders on small-molecule microarrays, primary screen, biochemical, small-molecule microarray, 635 nm fluorescence (AID 1102); settings: FGF10 binding, fluorescence 635 nm, higher = more signal
[16] = test system: glycogen synthase kinase-3 (GSK3A per assay name; protocol says GSK3B); experiment: GSK3 binders on small-molecule microarrays, primary screen, biochemical, small-molecule microarray, 635 nm fluorescence, GSK3A (AID 1103); settings: small-molecule microarray binding, fluorescence 635 nm; higher = more signal; further: the record names both GSK3A and GSK3B
[17] = target: Epidermal growth factor receptor (Homo sapiens) (UniProt P00533); experiment: EGFR binders on small-molecule microarrays, primary screen, biochemical, small-molecule microarray, 635 nm fluorescence (AID 1104); settings: EGFR binding, higher = more signal;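 further: score merges 667 nm emission intensity with spot signal to noise over triplicate slides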
[18] = target: Follistatin-related protein 3 (Homo sapiens) (UniProt O95633); experiment: FSTL3 binders on small-molecule microarrays, primary screen, biochemical, small-molecule microarray, 635 nm fluorescence (AID 1105); settings: FSTL3 binding, higher = more signal;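 further: score merges emission near 667 nm and signal to noise per printed spot across three slides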
[19] = target: Dickkopf-related protein 1 (Homo sapiens) (UniProt O94907); experiment: DKK1 binders on small-molecule microarrays, primary screen, biochemical, small-molecule microarray, 635 nm fluorescence scan (AID 1106); settings: DKK1 binding, higher = more signal;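 further: score merges emission near 667 nm with signal to noise over three replicate slides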
[20] = test system: Inhibin beta A chain (activin A); experiment: INHBA (activin A) binders on microarrays, primary screen, biochemical, small-molecule microarray, 635 nm fluorescence scan (AID 1107); settings: small-molecule microarray binding, higher = more signal;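 further: mouse activin A protein probed at 4.33 µg/mL on printed slides; score merges bound-protein fluorescence near 667 nm with spot signal-to-noise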

Torsin-1A-interacting protein 2 (Homo sapiens), sequence (Q8NFQ8 whole entry, looked up): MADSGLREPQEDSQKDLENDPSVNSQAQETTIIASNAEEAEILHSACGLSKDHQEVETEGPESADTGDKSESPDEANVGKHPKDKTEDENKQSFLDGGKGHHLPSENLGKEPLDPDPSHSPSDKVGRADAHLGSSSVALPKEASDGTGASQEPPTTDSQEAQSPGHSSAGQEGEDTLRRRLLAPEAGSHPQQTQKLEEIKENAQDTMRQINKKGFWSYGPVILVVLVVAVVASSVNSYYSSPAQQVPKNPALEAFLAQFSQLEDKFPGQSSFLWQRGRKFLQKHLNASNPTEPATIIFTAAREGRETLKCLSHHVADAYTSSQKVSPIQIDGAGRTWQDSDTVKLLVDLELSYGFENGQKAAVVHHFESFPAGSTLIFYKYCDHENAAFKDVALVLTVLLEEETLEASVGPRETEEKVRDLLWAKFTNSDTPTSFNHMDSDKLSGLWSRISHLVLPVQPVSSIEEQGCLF
Follistatin-related protein 3 (Homo sapiens), sequence (O95633 whole entry, looked up): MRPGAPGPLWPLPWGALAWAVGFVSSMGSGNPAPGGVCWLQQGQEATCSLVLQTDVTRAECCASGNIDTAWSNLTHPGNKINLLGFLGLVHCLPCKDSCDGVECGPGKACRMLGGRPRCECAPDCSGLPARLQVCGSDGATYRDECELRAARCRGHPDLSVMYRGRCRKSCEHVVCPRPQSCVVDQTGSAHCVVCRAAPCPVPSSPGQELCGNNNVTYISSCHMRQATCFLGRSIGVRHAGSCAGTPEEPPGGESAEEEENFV
Neurogenic locus notch homolog protein 3 (Homo sapiens), sequence (Q9UM47 whole entry, looked up): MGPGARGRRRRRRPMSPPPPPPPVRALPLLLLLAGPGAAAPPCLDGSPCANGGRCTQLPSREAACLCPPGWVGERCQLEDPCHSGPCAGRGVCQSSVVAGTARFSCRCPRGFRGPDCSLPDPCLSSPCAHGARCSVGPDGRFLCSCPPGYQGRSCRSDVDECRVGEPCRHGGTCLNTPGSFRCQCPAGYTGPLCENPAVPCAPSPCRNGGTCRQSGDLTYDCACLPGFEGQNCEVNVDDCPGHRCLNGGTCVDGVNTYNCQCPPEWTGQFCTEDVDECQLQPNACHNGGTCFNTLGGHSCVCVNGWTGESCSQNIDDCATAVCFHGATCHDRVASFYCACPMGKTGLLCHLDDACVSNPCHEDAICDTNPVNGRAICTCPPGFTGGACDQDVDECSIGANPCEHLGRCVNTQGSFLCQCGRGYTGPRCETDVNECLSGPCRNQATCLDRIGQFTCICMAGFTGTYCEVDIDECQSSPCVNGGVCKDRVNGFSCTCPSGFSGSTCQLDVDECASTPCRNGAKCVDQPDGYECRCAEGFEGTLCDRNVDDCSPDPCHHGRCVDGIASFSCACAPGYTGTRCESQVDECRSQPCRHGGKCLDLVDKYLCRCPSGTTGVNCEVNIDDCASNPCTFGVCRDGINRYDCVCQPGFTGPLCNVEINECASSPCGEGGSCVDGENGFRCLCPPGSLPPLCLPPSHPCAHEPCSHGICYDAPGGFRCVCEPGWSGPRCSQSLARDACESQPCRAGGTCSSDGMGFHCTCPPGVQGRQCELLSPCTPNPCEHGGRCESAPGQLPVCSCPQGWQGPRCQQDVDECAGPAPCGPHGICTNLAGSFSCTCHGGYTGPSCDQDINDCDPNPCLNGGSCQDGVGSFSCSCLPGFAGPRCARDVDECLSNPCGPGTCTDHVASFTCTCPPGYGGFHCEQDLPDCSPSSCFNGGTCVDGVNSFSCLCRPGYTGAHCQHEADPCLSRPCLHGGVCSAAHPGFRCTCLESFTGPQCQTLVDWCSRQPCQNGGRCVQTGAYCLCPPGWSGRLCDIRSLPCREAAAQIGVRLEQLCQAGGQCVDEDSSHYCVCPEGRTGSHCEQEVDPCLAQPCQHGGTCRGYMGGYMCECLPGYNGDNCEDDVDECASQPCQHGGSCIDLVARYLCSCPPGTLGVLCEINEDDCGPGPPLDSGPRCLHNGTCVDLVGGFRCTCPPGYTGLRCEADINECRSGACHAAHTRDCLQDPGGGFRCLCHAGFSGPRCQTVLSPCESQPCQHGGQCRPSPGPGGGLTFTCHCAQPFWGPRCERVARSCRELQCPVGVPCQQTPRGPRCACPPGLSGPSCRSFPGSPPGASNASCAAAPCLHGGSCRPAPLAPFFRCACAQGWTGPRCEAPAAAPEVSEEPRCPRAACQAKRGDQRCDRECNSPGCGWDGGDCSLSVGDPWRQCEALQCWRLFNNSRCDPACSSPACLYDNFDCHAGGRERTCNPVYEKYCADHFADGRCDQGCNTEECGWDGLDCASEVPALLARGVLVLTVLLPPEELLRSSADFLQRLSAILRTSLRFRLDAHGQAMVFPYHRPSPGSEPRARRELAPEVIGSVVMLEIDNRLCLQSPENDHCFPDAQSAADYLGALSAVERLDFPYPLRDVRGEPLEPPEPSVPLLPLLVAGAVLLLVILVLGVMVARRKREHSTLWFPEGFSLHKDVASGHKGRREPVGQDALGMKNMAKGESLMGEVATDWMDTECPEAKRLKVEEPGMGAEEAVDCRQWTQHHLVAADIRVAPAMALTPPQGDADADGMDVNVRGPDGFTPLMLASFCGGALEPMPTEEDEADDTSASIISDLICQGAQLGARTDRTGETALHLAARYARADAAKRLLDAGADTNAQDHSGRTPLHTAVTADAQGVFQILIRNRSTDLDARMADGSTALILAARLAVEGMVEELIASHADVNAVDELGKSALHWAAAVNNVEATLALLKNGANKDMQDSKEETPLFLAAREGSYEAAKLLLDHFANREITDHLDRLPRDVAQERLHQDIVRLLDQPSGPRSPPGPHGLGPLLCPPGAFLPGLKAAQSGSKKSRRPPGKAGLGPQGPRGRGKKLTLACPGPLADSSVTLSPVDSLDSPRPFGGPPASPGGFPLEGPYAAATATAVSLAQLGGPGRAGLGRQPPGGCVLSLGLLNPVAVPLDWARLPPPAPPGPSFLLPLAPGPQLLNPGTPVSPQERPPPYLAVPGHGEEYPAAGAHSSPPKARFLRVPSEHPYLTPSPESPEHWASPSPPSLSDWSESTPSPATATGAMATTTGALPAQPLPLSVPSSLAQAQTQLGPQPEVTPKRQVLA
Dickkopf-related protein 1 (Homo sapiens), sequence (O94907 whole entry, looked up): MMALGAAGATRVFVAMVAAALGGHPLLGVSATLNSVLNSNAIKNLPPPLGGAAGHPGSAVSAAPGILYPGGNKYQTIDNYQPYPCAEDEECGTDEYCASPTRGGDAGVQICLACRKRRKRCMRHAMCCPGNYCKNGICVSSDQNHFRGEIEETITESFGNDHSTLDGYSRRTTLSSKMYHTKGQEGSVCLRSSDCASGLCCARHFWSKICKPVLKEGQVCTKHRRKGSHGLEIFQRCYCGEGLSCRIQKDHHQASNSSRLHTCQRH
Epidermal growth factor receptor (Homo sapiens), sequence (P00533 whole entry, looked up): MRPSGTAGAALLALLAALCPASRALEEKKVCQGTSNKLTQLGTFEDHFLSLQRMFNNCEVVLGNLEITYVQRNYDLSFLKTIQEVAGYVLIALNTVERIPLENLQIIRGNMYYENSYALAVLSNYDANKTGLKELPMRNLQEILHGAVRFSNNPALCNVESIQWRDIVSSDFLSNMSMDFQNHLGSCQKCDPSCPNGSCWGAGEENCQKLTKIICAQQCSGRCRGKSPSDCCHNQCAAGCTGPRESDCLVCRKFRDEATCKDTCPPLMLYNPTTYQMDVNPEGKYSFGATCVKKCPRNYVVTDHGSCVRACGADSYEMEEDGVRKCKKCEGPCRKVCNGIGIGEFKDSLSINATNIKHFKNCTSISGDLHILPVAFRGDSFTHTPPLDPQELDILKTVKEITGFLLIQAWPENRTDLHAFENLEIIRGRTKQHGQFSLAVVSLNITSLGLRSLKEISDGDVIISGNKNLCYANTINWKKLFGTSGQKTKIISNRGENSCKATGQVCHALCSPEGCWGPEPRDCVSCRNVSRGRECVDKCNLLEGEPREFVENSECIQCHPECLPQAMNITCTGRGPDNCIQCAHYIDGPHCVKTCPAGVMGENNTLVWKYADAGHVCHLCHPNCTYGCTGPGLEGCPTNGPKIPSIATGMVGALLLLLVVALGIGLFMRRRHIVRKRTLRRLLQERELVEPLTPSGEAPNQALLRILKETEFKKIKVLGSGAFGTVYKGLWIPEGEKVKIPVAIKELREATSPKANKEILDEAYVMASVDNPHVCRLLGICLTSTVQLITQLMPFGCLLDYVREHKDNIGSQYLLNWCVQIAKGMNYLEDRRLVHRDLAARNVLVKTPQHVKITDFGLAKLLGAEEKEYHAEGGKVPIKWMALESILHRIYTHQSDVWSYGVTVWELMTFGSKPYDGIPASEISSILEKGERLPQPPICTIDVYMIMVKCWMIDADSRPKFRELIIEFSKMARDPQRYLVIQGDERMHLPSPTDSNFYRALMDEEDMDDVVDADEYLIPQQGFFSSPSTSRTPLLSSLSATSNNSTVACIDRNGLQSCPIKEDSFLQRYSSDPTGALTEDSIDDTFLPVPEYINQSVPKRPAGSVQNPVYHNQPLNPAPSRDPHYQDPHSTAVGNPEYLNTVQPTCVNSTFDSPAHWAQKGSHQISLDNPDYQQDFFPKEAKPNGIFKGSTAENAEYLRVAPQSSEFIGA
Fibroblast growth factor 10 (Homo sapiens), sequence (O15520 whole entry, looked up): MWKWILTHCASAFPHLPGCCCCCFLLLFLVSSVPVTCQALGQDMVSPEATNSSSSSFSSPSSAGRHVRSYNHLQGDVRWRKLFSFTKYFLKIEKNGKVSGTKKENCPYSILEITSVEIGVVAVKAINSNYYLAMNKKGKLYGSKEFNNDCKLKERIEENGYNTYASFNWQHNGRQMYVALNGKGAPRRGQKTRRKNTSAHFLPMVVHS

Row | Structure (SMILES) | composite z-score [1] | z-score [2] | z-score [3] | z-score [4] | composite z-score [5] | z-score [6] | composite z-score [7] | composite z-score [8] | composite z-score [9] | composite z-score [10] | composite z-score [11] | composite z-score [12] | composite z-score [13] | z-score [14] | composite z-score [15] | composite z-score [16] | composite z-score [17] | composite z-score [18] | composite z-score [19] | composite z-score [20]
1 | C[N+](C)(C)CCCCCCNC(=O)[C@H]1C[C@H]2C(=O)NCC(=O)N2[C@H]1c1cccc(OCCO)c1 | 1.22 | -0.874 (inactive) | 0.198 (inactive) | 0.0891 (inactive) | 3.07 | -0.329 (inactive) | -0.133 | 1.48 | 1.12 | 0.208 | 1.75 | -0.149 | 0.0218 | -0.34 (inactive) | 0.439 | 0.548 | 0.228 | 0.969 | 1.28 | 0.169
2 | COCCOC(=O)N1C(=O)[C@@]2(c3cc(C#CCNC(N)=O)ccc31)[C@H](C(=O)NC[C@H](O)c1ccccc1)[C@H]1C(=O)O[C@H](c3ccccc3)[C@H](c3ccccc3)N1[C@@H]2c1ccc(OCCO)cc1 | 1.55 | 2.39 (inactive) | 1.54 (inactive) | 4.57 (inactive) | 2.5 | 0.383 (inactive) | -0.0083 | 0.683 | 1.16 | -0.0828 | 1.44 | 0.398 | 0.782 | -0.204 (inactive) | 0.872 | 0.939 | 0.565 | 0.898 | 0.301 | 0.649
3 | COC(=O)[C@@]1(Cc2ccc(OC)cc2)[C@H]2c3cc(C(=O)N4CCCC4)n(CCc4ccc(OC)c(Br)c4)c3C[C@H]2CN1C(=O)c1ccccc1 | -1.11 | 0.0024 (inactive) | 0.111 (inactive) | -0.751 (inactive) | 3.27 | 0.615 (inactive) | 0.153 | -0.802 | -0.0445 | -0.0357 | 1.31 | 0.801 | 0.904 | -0.947 (inactive) | 0.714 | -0.199 | 0.0993 | -0.457 | -0.858 | 1.03
4 | C=CCC(OC(C)=O)[C@@H]1[C@@H](N(Cc2cccc3ccccc23)C(=O)c2ccc(C)cc2)c2cc(OCCCO)ccc2N1C(=O)c1ccc2ccccc2n1 (stereo not given in full) | 0.56 | -2.04 (inactive) | 0.378 (inactive) | -0.6 (inactive) | 0.563 | 1.21 (inactive) | 0.0748 | 0.708 | 0.209 | -0.0437 | 0.206 | -0.16 | 0.322 | -1.47 (inactive) | 0.0635 | 0.104 | 0.386 | 0.29 | 0.145 | 0.863
5 | COCCOC(=O)N1C(=O)[C@@]2(c3cc(C#CC4=CCCCC4)ccc31)[C@H](c1ccccc1OCCO)N1[C@H](c3ccccc3)[C@H](c3ccccc3)OC(=O)[C@H]1[C@@H]2C(N)=O | 1.56 | 0.05 (inactive) | -0.96 (inactive) | 1.69 (inactive) | 1.66 | 2.66 (inactive) | -0.107 | 1.39 | 1.1 | -0.0211 | 1.35 | -0.0668 | -0.144 | -3.87 (inactive) | 1.29 | 1.31 | 0.766 | 1.2 | 0.912 | 0.557
6 | C[C@@H](OCc1ccccc1)C1NC(=O)[C@@]23C(=O)N[C@@H](Cc4ccccc4)C2[C@H](C)[C@@]2(C)O[C@H]2C3/C=C/C/C=C\CNC(=O)[C@H](Cc2ccccc2)NC1=O (stereo not given in full) | 0.448 | -0.712 (inactive) | -0.985 (inactive) | -0.0389 (inactive) | 0.956 | 1.29 (inactive) | -0.23 | 0.762 | 0.655 | -0.0257 | 0.21 | -0.288 | -0.743 | -0.708 (inactive) | 1.35 | 0.297 | 0.12 | 0.869 | 0.443 | 1.08
7 | COCC1=C([C@H](O)CCc2ccccc2)[C@H](CO)n2c(=O)n(-c3ccccc3)c(=O)n2C1 | -0.872 | -1.47 (inactive) | -1.41 (inactive) | -0.259 (inactive) | -0.728 | 2.86 (inactive) | -0.0146 | -0.0338 | -0.907 | -0.253 | -0.285 | -0.412 | -0.39 | -1.12 (inactive) | -0.187 | -0.295 | 0.445 | -0.41 | 0.353 | 0.785
8 | O=C1c2ccccc2[C@](Cc2ccccc2I)(C(=O)O)[C@H](c2ccc(CO)cc2)N1Cc1ccccc1 | 1.55 | -2.23 (inactive) | -0.912 (inactive) | -1.22 (inactive) | 2.5 | 0.66 (inactive) | 0.0299 | -0.57 | -0.0277 | -0.027 | 1.39 | 0.486 | 0.736 | 0.188 (inactive) | -0.011 | -0.0481 | -0.964 | -0.509 | -0.69 | -0.309
9 | CO[C@H]1O[C@H](CO)[C@@H](OC(=O)Nc2ccccc2)[C@@H]2OC(=O)[C@H](Cc3ccccc3)C/C=C/C[C@@H](Cc3ccccc3)C(=O)O[C@@H]12 | 1.55 | -1.03 (inactive) | -0.0378 (inactive) | 1.9 (inactive) | 2.58 | 0.588 (inactive) | -0.104 | 0.107 | 0.702 | 0.0308 | 1.46 | 0.273 | 0.651 | -0.724 (inactive) | 1.04 | 0.56 | 0.0366 | 0.877 | 0.048 | 1.14
10 | COC(=O)[C@@]1(Cc2ccccc2CN=[N+]=[N-])COC(c2ccc(OCCCO)cc2)=N1 | 1.26 | -1.38 (inactive) | -6.67 (inactive) | -1.9 (inactive) | 3.04 | 0.441 (inactive) | 0.175 | -1.69 | -1.25 | -0.442 | 1.97 | 0.269 | 1.23 | 0.861 (inactive) | -1.76 | -1.02 | -1.76 | -1.68 | -3.61 | -1.48
